# In PubChem BioAssay (NCI):
# The panel holds about 83,000 compounds, 20% with a hit somewhere; the sample as a whole holds those more often.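 Method: cells in 96-well plates; compound added at one concentration; 48 h incubation; percent growth measured; values under 10 scored active.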 Unmarked numbers belong to inactive results. Active and inactive are the calls of the source.
# System: NCI-H23 lung
# Experiment: NCI-60 one-dose screen, 48 h (100 = growth as untreated, 0 = no growth, -100 = all killed)
# Settings: 10 µM unless noted
row,Structure (SMILES),growth [%]
1,O=C(CN1CCCCC1)Nc1ccc2oc(=O)ccc2c1,97.5
2,COc1cc(C)c(C2C(C#N)=C(N)Oc3n[nH]c(-c4cccs4)c32)cc1C(C)C (stereo unspecified),93.9
3,CCNC(=O)Oc1ccc(/C(=C(\C)c2ccc(Cl)cc2)c2ccc(OCCN(CC)CC)cc2)cc1,65.6

# System: NCI-H226 lung
# Experiment: as above
# Settings: 10 µM unless noted
row,Structure (SMILES),growth
1,CCOC(=O)c1cc(C(=O)c2ccc(O)c(O)c2)n2ccc(-c3ccn4c(C(=O)c5ccc(O)c(O)c5)cc(C(=O)OCC)c4c3)cc12,107%
2,CC1C(/C=N/Nc2ccccc2)C(C#N)(C#N)C1(C#N)C#N (stereo unspecified),88%
3,O=C(/C=C/c1ccc(C(F)(F)F)cc1)Nc1ccc(C=C2c3ccccc3C(=O)c3ccccc32)cc1,67.8%
4,CC/C=C\C[C@H](O)C/C=C1/C(=O)C=C[C@@]1(C)C/C=C\CCCC(=O)OC,121%
5,COc1cc(-c2nn(-c3ccc(C(=O)O)cc3)cc2C(=O)O)ccc1O,102%
6,COc1ccc(O)c(N=Nc2nccs2)c1,92.2%
7,NCCNc1nc(Nc2ccc(-c3nc4ccccc4[nH]3)cc2)c2cn[nH]c2n1,81.4%
8,COc1cc(-c2nn(-c3ccc(Br)cc3)cc2C(=O)O)ccc1O,91.7%
9,OCCN1CCN(c2nc(Nc3ccc(-c4nc5ccccc5[nH]4)cc3)c3cn[nH]c3n2)CC1,106%
10,O=c1oc2c(C(F)(F)F)cccc2cc1-c1csc(Nc2ccc(OCCF)cc2)n1,17.3%
11,N#Cc1nnn(-c2ccc(S(N)(=O)=O)cc2)c1NC(=O)CCl,95.5%
12,C=C1C(=O)O[C@H]2[C@H]1CC/C(C=Nc1ccc(C(F)(F)F)cc1N)=C\CC[C@@]1(C)O[C@@H]21,42.5%
13,CSc1ccc(-c2ccccc(=O)c2O)cc1,16.1%
14,Clc1ccc2c(NCCNc3nc(N4CCCCC4)nc4ccccc34)ccnc2c1,-8.68% (active)
15,Cn1ccnc1C(=O)/C=C/c1ccc(CC(=O)Nc2ccccc2)cc1,47%
16,CC(C)CSc1nc(N)nc2c1ncn2C1OC(CO)C(O)C1O (stereo unspecified),101%
17,Cc1cc(N[C@@H]2CCC[C@H](Nc3ccnc4cc(Cl)ccc34)C2)nc(N2CCCCCC2)n1,-38.9% (active)
18,CC(C)(CCCN=C(N)Nc1ccc(Cl)cc1)c1ccc(F)cc1,95.6%
19,COc1ccc(-c2nc(SCC(=O)Nc3ccc(C(=O)/C=C/c4ccc(Cl)cc4)cc3)[nH]c(=O)c2C#N)cc1,96.3%

row,Structure (SMILES),growth
1,FC(F)(F)Oc1ccc2nc3nc4ccc[nH]c4cc3c2c1,57.2%
2,CCOC(=O)C(C)(C#N)C1C=CCCC1 (stereo unspecified),97.9%
3,O=C1/C(=C/c2ccc(OCCCOc3ccc(Cl)cc3)cc2)N=C2SCCCN12,86.4%
4,COc1cc(-c2nn(-c3ccc(C)cc3)cc2C(=O)O)ccc1O,102%
5,CC(=O)c1cc2c(N)c(C(=O)Nc3cccc(F)c3C)sc2nc1C,88%
6,COc1ccc(C2C(C#N)=C(N)Oc3n[nH]c(-c4cccs4)c32)cc1I (stereo unspecified),98.3%
7,CC(=O)c1cc(C(=O)c2ccc3c(c2)Sc2ccccc2N3)n2ccccc12,32.5%
8,CCOC(=O)c1c(C(=O)OCC)c2cc(-c3ccn4c(C(=O)c5ccccc5)c(C(=O)OCC)c(C(=O)OCC)c4c3)ccn2c1C(=O)c1ccccc1,93.1%
9,Cc1cc(N2CCCC2)nc(NC2CCCC(Nc3ccnc4cc(Cl)ccc34)C2)n1 (stereo unspecified),-56.2% (active)
10,COc1ccc2c(c1)CC/C(=C\c1cncc(Br)c1)C2=O,111%
11,CCc1nc(N)nc(N)c1C#CC(C)c1ccc(-c2ccncc2)cc1Cl (stereo unspecified),57.4%
12,CC(=O)O[C@H]1C(=O)[C@@]2(C)[C@H]([C@H](OC(=O)c3ccccc3)[C@]3(O)C[C@H](OC(=O)[C@H](OC(=O)CCC(=O)OC4CCC(S/N=C(N)/N=C(\N)N(C)C)CC4)[C@@H](NC(=O)c4ccccc4)c4ccccc4)C(C)=C1C3(C)C)[C@]1(OC(C)=O)CO[C@@H]1C[C@@H]2O (stereo partly specified),75.6%
13,CCNC(=O)Oc1ccc(/C(=C(\C)c2ccc(Cl)cc2)c2ccc(OCCN3CCCCC3)cc2)cc1,78.2%
14,CCOc1ccc(C(C)=O)cc1NC(=O)c1cccc(-c2nnn(CC)n2)c1,59%
15,CC/C=C\C[C@H]1C/C=C2/C(=O)C=C[C@H]2C/C=C\CCCC(=O)O1,40.5%
16,COc1cccc2c1C(=O)c1c(O)c3c(c(O)c1C2=O)C[C@](O)(C(=O)CO)C[C@H]3O[C@@H]1C[C@@H](NC(=O)CCCCCN(C)C2(c3ccc(F)cc3)CC3CCC2C3)[C@H](O)[C@@H](C)O1 (stereo partly specified),59.3%
17,O=C(CN1CCCCC1)Nc1ccc2oc(=O)ccc2c1,95.8%
18,COc1cc(C)c(C2C(C#N)=C(N)Oc3n[nH]c(-c4cccs4)c32)cc1C(C)C (stereo unspecified),101%
19,CCNC(=O)Oc1ccc(/C(=C(\C)c2ccc(Cl)cc2)c2ccc(OCCN(CC)CC)cc2)cc1,76.7%
